Compound activity deposited in PubChem BioAssay by Sanford-Burnham Center for Chemical Genomics.
A selection: hits, their analogues and other compounds. The true share with any hit is near 4%.
HIF-2a block – HIF-2a reporter inhibitors, primary screen, luminescence, 786-0 RCC cells; inhibition, % at 18.8 µM; 786-0 RCC cells HIF-2a reporter, luciferase luminescence, overnight; actives 0.72% (n = 360,000);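 active means inhibition of the luminescence signal of 40% or more relative to plate controls, in a single-dose primary screen at 18.75 µM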
Peg3 promoter – Peg3 promoter-driven luciferase inhibitors, primary screen, cell-based, HeLa, luciferase luminescence; HeLa PEG-Prom luciferase reporter, overnight; inhibition, % at 20 µM; actives 1.7% (n = 360,000);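 active means inhibition of at least 50% at 20 µM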
TWEAK-Fn14 inh – inhibitors of TWEAK-Fn14 signaling, primary screen, luciferase reporter cells, uHTS; TWEAK-stimulated Fn14 reporter cells, luciferase luminescence, 8 h; inhibition, % at 10 µM; actives 2% (n = 360,000); AID 1159606, 2016; in the data active means inhibition above about 50%
TROY NFkB inh – inhibitors of TROY-driven NF-kB signaling, primary screen, Q293 LMP1-TROYcd cells, NF-kB luciferase, uHTS | Q293 LMP1-TROYcd NF-kB luciferase reporter, 4 h | inhibition, % at 10 µM | actives 0.98% (n = 360,000);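 active means compounds whose plate-normalised and pattern-corrected inhibition of the luciferase reporter signal at the single screening dose is 50% or more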
CF NFkB inh – inhibitors of PAF-induced NF-kB signaling, primary screen, cell-based, GFP fluorescence, uHTS; inhibition, % at 5 µM; KKLEB NF-kB-GFP reporter, GFP fluorescence overnight; actives 0.86% (n = 360,000);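 active means at least 50% inhibition at 5 µM, scaled per plate between neutral and stimulator controls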;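 further: PAF is a Pseudomonas aeruginosa culture filtrate used as stimulus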
KKLEB cytotox – cytotoxicity in KKLEB CF airway cells, primary screen, cytotoxicity control for CF NF-kB inhibitor project, cell-based, uHTS, fluorescence assay plates. activity change (cytotoxicity), % at 5 µM. KKLEB CF airway cells viability, ATPlite luminescence, overnight; hits give low values; cells stimulated with P. aeruginosa culture filtrate. actives 0.36% (n = 360,000);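 active means corrected activity change at or below -50% at 5 µM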
Of the large screens only hits and unclear results are named; the others gave an inactive call.

CC1CCN(c2ncnc3c2cnn3-c2ccccc2)CC1	none
O=C(Nc1cccc(Cl)c1N1CCOCC1)c1cc([N+](=O)[O-])ccc1N1CCOCC1	none
CCN(CC)CCNc1c(C)cc(CO)c(Cl)c1C	Peg3 promoter 72
CC(C)N1CCc2c(sc(NC(=O)c3ccc4ccccc4c3)c2C(N)=O)C1	none
CCc1ccc(/C=C2\SC(N3CCCC3)=NC2=O)cc1	TROY NFkB inh 58
Cc1cccc(C)c1N1CCN(C(c2cc3ccccc3o2)c2nnnn2C(C)(C)C)CC1 (centres undefined)	TWEAK-Fn14 inh 53 (no result: Peg3 promoter, CF NFkB inh, KKLEB cytotox)
CCN(CC)c1ccc2cc(-c3nc4ccccc4[nH]3)c(=O)oc2c1	Peg3 promoter 70, TWEAK-Fn14 inh 88, TROY NFkB inh 73, KKLEB cytotox -90
CC(C)[C@H](NC(=O)c1ccco1)C(=O)OCC(=O)c1ccc(Br)s1	none
FC(F)(F)c1ccc(N2CCN(c3cc(-c4ccccc4)nc4ncnn34)CC2)nc1	TWEAK-Fn14 inh 80, TROY NFkB inh 67
N#Cc1c(N)n(CCOC(=O)c2cccc(Br)c2)c2nc3ccccc3nc12	TROY NFkB inh 69.0
CC(=NNC(=S)N(Cc1ccccn1)Cc1ccccn1)c1cnccn1	Peg3 promoter 53.9
COc1ccc(-c2nc(-c3cccs3)no2)cc1	TWEAK-Fn14 inh 86, TROY NFkB inh 58
O=C(Cn1cc([N+](=O)[O-])ccc1=O)N1CCc2ccccc21	none
COc1ccc(CN2C(=O)CSCC2(C)C(=O)NCc2ccccc2)cc1OC (centres undefined)	none (no result: Peg3 promoter, TWEAK-Fn14 inh, TROY NFkB inh, CF NFkB inh, KKLEB cytotox)
CC(=O)C1CCC2C3CCC4=CC(=O)CCC4(C)C3(F)C(O)CC12C (centres undefined)	CF NFkB inh 60.9
N/C(=N\OC(=O)c1cccc(F)c1)c1ccccn1	TWEAK-Fn14 inh 84.0, TROY NFkB inh 61.0
CCOc1ccccc1C(=O)N1CCN(c2cccc(Cl)c2)CC1	none
O=C1NCCN1CCNS(=O)(=O)c1ccc(F)cc1	TWEAK-Fn14 inh 53.0, TROY NFkB inh 64.9
COC(=O)CCC(NS(=O)(=O)OCC(Cl)(Cl)Cl)c1ccccc1 (centres undefined)	none
O=C(Nc1nc2cc(Cl)ccc2s1)C1CCCN(S(=O)(=O)c2cccc3cccnc23)C1 (centres undefined)	Peg3 promoter 60, TWEAK-Fn14 inh 84
Cc1cccc(/C(N)=N/OC(=O)c2ccc(Cl)cc2Cl)c1	TWEAK-Fn14 inh 79, TROY NFkB inh 63
COc1cc(OC)c(OC)cc1CNCCNC(=O)c1ccco1	TWEAK-Fn14 inh 96
O=C1Cc2ccccc2C(=O)N1Nc1ccccc1	none
COC(=O)c1ccccc1NC(=O)c1ccc2c(c1)OCCCO2	none
N#C/C(=C\c1cc2ccccc2nc1N1CCOCC1)C(=O)Nc1ccc(N2CCOCC2)cc1	TROY NFkB inh 57.7
COc1ccccc1-c1nnc2sc(-c3cnccn3)nn12	none
Cn1c(=O)c(C#N)c(-c2ccc(F)cc2)c2cc(C(=O)c3cc(Cl)cc(Cl)c3O)cnc21	TWEAK-Fn14 inh 57, TROY NFkB inh 67
COc1ccc(CN2C(=O)c3cccnc3C2=O)cc1S(=O)(=O)NC(C)C	none
CCc1cc(C(=O)N(CCCOC)c2c(N)n(Cc3ccccc3)c(=O)[nH]c2=O)sc1C	TROY NFkB inh 71
COC(=O)C1N[C@@H]([C@@H](NC(=O)COc2ccccc2)C(=O)Nc2ccc(OC)cc2)SC1(C)C (some centres undefined)	none
COc1ccc(/C=C(\CC(=O)O)c2nc3ccccc3s2)cc1O	none
Cc1nc2c(nc1C)C(=O)c1ccccc1C2=O	CF NFkB inh 61
O=C(CC(=O)c1cccs1)c1ccncc1	none
